Measurements reported in the supplement of paper PMC6555819.

Assays:
Experiment in all cases: PBM binding z-score (relative to random genomic background probes); higher = stronger binding; sequences stand for … in GC…GCGATTGACAGCGTAGAATGAAGG
[1] = system: FXR:RXRa (NR concentration 270 nM, RXRa partner concentration 90 nM)
Summary of the method: (§1)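 Ligand-free nuclear receptor dimers were applied to custom Agilent 4×180K protein-binding microarrays whose double-stranded probes carried direct-repeat seeds, single-nucleotide variants, half-site ablations and random human genomic background sequences in 34-nt variable regions. Incubation lasted 1 h. Binding z-scores were computed against the random background probes from regression-normalized fluorescence.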

[2] = system: LXRa:RXRa (NR concentration 270 nM, RXRa partner concentration 90 nM)
Summary of the method: as §1

[3] = system: LXRa homodimer (NR concentration 270 nM)
Summary of the method: as §1

[4] = system: LXRb:RXRa (NR concentration 270 nM, RXRa partner concentration 90 nM)
Summary of the method: as §1

[5] = system: LXRb homodimer (NR concentration 270 nM)
Summary of the method: as §1

[6] = system: PPARa:RXRa (NR concentration 270 nM, RXRa partner concentration 90 nM)
Summary of the method: as §1

[7] = system: PPARg:RXRa (NR concentration 180 nM, RXRa partner concentration 90 nM)
Summary of the method: as §1

[8] = system: PPARg:RXRa 270nM:90nM, anti-RXR (NR concentration 270 nM, RXRa partner concentration 90 nM)
Summary of the method: as §1

[9] = system: PPARg:RXRa 30nM:10nM, anti-RXR (NR concentration 30 nM, RXRa partner concentration 10 nM)
Summary of the method: as §1

[10] = system: PPARg:RXRa 90nM:30nM, anti-RXR (NR concentration 90 nM, RXRa partner concentration 30 nM)
Summary of the method: as §1

[11] = system: PPARg:RXRa DBDmut IVT, anti-RXR (DBD mutation: RXRa K156A/R161A, NR concentration 270 nM, RXRa partner concentration 90 nM)
Summary of the method: as §1

[12] = system: PPARg:RXRa IVT, anti-PPARg (NR concentration 270 nM, RXRa partner concentration 90 nM)
Summary of the method: as §1

[13] = system: PPARg DBDmut:RXRa IVT, anti-PPARg (DBD mutation: PPARg1 K132A/R137A, NR concentration 270 nM, RXRa partner concentration 90 nM)
Summary of the method: as §1

[14] = system: PPARg DBDmut IVT, anti-PPARg (DBD mutation: PPARg1 K132A/R137A, NR concentration 270 nM)
Summary of the method: as §1

[15] = system: PPARg homodimer (NR concentration 180 nM)
Summary of the method: as §1

[16] = system: PXR:RXRa (NR concentration 270 nM, RXRa partner concentration 90 nM)
Summary of the method: as §1

[17] = system: PXR homodimer (NR concentration 270 nM)
Summary of the method: as §1

[18] = system: RARa:RXR (NR concentration 270 nM, RXRa partner concentration 90 nM)
Summary of the method: as §1

[19] = system: RARa homodimer (NR concentration 270 nM)
Summary of the method: as §1

[20] = system: RARb:RXRa (NR concentration 270 nM, RXRa partner concentration 90 nM)
Summary of the method: as §1

Sequence | PBM binding z-score [1] | PBM binding z-score [2] | PBM binding z-score [3] | PBM binding z-score [4] | PBM binding z-score [5] | PBM binding z-score [6] | PBM binding z-score [7] | PBM binding z-score [8] | PBM binding z-score [9] | PBM binding z-score [10] | PBM binding z-score [11] | PBM binding z-score [12] | PBM binding z-score [13] | PBM binding z-score [14] | PBM binding z-score [15] | PBM binding z-score [16] | PBM binding z-score [17] | PBM binding z-score [18] | PBM binding z-score [19] | PBM binding z-score [20]
ATCGAAAGGTCGTGAGGTGAGTATTCAGAAAGGC | 5.34 | 4.08 | -0.0279 | 3.34 | 0.35 | 5.12 | 4.06 | 4.24 | 1.5 | 2.96 | 0.173 | 2.36 | 0.908 | 0.365 | 1.83 | 3.37 | 0.136 | 4.62 | 0.587 | 4.08
TCTTGTAAATCAAGCAGGTTAAGAAAGCCTGAGT | 0.618 | 0.47 | -0.237 | 0.526 | -0.289 | 0.845 | -0.51 | 1.34 | 2.8 | 2.01 | 1.54 | -0.000502 | -0.116 | 0.31 | -0.337 | 0.678 | 0.119 | 0.64 | 0.0275 | 0.495
CCTACTGGGCCAAAAAGGTCGTTGATGCCGATAA | 0.402 | 0.901 | 0.0143 | 1.24 | -0.786 | 2.45 | 1.08 | 1.81 | 0.344 | 1.24 | 3.16 | 2.91 | -0.0977 | -1.31 | 0.923 | 1.69 | 0.426 | 1.77 | 0.0186 | 1.48
TCATATAGGTAAAGGTGCAAGTCGAACGATATGA | 0.551 | 0.493 | -0.176 | 0.57 | -0.374 | 2.77 | 4.36 | 5.55 | 4.82 | 5.79 | 3.53 | 3.68 | 0.688 | 1.15 | 0.555 | 0.241 | 0.116 | 0.949 | 0.796 | 0.566
AGTATGAGGTTATTAAGATCAGGGAATTGCGGTC | 1.55 | 1.75 | 0.568 | 1.52 | 0.578 | 2.12 | 0.776 | 1.12 | 0.453 | 0.816 | 0.549 | 1.51 | 1.49 | 0.314 | 1.11 | 1.5 | 0.942 | 1.55 | 1.05 | 1.4
GCGACTGGGGCATCAGCAGCTTACCATAACTTAA | -0.818 | -0.694 | -0.417 | -0.0189 | -1.2 | 0.137 | 0.465 | 0.329 | -0.116 | -0.198 | 4.14 | 2.77 | -0.78 | -0.628 | -0.268 | -0.462 | -0.432 | -0.454 | -0.449 | 0.116
AGTATTAGTTGACTTAGGGCAACCGATACGACGC | 0.048 | 0.00134 | 0.42 | 0.0482 | 0.3 | 0.128 | 0.82 | 0.435 | 0.448 | 0.623 | -0.0999 | 0.548 | 0.229 | 1.16 | 0.56 | 0.237 | 0.692 | 0.353 | 1 | 1.12
GGAACGAGGGCATTCGAGTTGATACCATGGCGAT | 0.529 | 1.7 | -0.438 | 0.458 | -0.357 | 1.44 | 1.06 | 0.855 | -0.156 | 0.405 | 3.16 | 2.33 | 1.32 | -0.701 | 0.6 | 4.1 | 1.75 | 2.07 | -0.391 | 1.93
CCGACTGGGGCATAACGTTACCATAAGCCAGCCC | -0.396 | -0.323 | -0.401 | -0.205 | -1.06 | 0.0712 | 0.89 | 0.484 | -0.471 | 0.117 | 2.66 | 1.66 | -0.938 | -1.07 | -0.33 | -0.824 | -0.237 | -0.522 | 0.566 | 0.162
GTATATAGGTAATACAAGGTGAAAGTCCGATTGT | 0.948 | 2.78 | 0.975 | 0.947 | 0.188 | 2.78 | 3.05 | 2.69 | 1.39 | 1.94 | 5.56 | 5.62 | 2.12 | 2.34 | 1.29 | 0.792 | 0.761 | 1.95 | 1.09 | 0.593
CCTACTGGGCCAAAGATCATTGATTCCAATGCTC | -0.285 | -0.527 | -0.374 | -0.317 | -0.68 | 3.5 | 6.88 | 7.31 | 6.04 | 7.74 | 4.33 | 4.24 | -0.277 | 0.286 | 0.269 | -0.408 | -0.738 | -0.185 | -0.399 | -0.0314
ATATGTAGGTTAAATCCGGGTCATTCAGGCTATG | 2.83 | 5.17 | 3.32 | 3.47 | 1.09 | 4.96 | 5.84 | 5.44 | 2.91 | 4.84 | 7.28 | 7.3 | 2.58 | 2.7 | 2.38 | 4.32 | 1.9 | 4.3 | 0.415 | 2.51
ATCGAAGGGTCGTGAGGTGAGTATACAGAAAGGC | 2.2 | 1.7 | -0.107 | 1.58 | 0.162 | 3.34 | 1.74 | 1.77 | 0.78 | 1.23 | -0.293 | 1.48 | 0.829 | 0.999 | 1.33 | 2 | 0.191 | 2.84 | 0.629 | 2.61
GTACCAAGGTGAATAAGTCGTTGATGAGTAGGCG | 0.544 | 0.243 | -0.143 | -0.0627 | -0.489 | 0.853 | 0.832 | 0.279 | 0.154 | -0.268 | 1.47 | 1.77 | -0.113 | 0.912 | 0.706 | -0.129 | 0.166 | 0.233 | 0.8 | 1.27
GATACATGGTCAGCTAGAGGCCAGAGTATGGAAA | -0.242 | -0.822 | -0.541 | -0.77 | -1.11 | -0.488 | 0.533 | -0.14 | -0.161 | -0.183 | -0.61 | 0.0448 | -1.36 | -0.885 | -0.578 | -0.344 | -0.0734 | -0.157 | -0.619 | 0.819
AATACAGGGTCACTAAGCCAGAGTAGGTACGAAT | 6.17 | 4.69 | 0.732 | 3.96 | 0.99 | 5.51 | 6.22 | 5.26 | 2.31 | 3.83 | 3.03 | 4.56 | 1.91 | 0.89 | 2.06 | 3.23 | 0.477 | 4.15 | 0.677 | 4.17
TCATATAGGCAATACAGGTGAAAGTCGGCATCTA | 1.06 | 0.731 | 0.422 | 0.906 | -0.3 | 1.3 | 0.823 | 1.91 | 3.62 | 2.85 | 2.91 | 1.7 | 0.893 | 0.339 | 0.723 | 0.419 | 0.292 | 0.707 | 0.869 | 0.192
ACAGACAGGTGATGAATGTAACTCAGGCTATCAT | -0.237 | -0.163 | 0.164 | 0.1 | -0.131 | 0.166 | 0.735 | -0.0666 | 0.338 | -0.0676 | 0.0883 | 0.304 | 0.806 | 0.471 | 0.379 | -0.102 | -0.0195 | 0.181 | 0.656 | 0.0754
CAAACTAGGTCACAGAGGTCAGAGTCCGTGCGTA | 6.35 | 5.23 | 4.71 | 4.72 | 0.859 | 6.11 | 9.99 | 7.88 | 6.14 | 7.84 | 8.64 | 9.29 | 2.49 | 1.4 | 4.05 | 5.59 | 7.79 | 5.97 | 1.84 | 5.11
